# DENV2 CPE rescue = inhibitors of DENV2 cytopathic effect, primary screen, cell-based, plate reader, single concentration; CPE inhibition, % at 9.99 µM; DENV2-infected cells, cytopathic effect rescue; AID 651640, 2012; 350,000 compounds, 1.7% hits; in the data active means CPE inhibition above about 20%, passing the limit was not always enough; inconclusive means no clear call, values can overlap the other calls; tested in BHK-21 cells;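 further: 0% = median of neutral control wells and 100% = median of positive control wells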
# RAD52 inh = RAD52 DNA annealing inhibitors, primary screen, biochemical, FRET, single point, set 2 | 360,000 compounds, 0.46% hits | inhibition, % at 18.7 µM | recombinant RAD52 DNA annealing, FRET fluorescence | DNA repair protein RAD52 homolog (Homo sapiens), P43351;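 active means every replicate showing at least 50% inhibition; inconclusive means mean inhibition at least 50% but not in every replicate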
# Target sequence (P43351 whole entry, looked up): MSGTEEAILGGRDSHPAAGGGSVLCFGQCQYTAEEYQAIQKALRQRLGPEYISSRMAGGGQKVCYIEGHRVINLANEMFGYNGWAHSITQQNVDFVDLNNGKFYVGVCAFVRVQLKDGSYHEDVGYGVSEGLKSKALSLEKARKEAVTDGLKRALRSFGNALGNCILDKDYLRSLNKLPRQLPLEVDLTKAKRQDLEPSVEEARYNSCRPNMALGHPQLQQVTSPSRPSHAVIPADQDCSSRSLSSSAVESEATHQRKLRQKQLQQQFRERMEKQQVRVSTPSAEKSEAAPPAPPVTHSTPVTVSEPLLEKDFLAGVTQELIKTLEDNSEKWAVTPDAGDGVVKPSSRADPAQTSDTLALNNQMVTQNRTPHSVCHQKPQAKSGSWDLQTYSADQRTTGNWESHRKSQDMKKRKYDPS
# GSIS activator = GLuc luminescence reporter in INS-1E cells, primary screen for activators of glucose-dependent secretion of insulin. 370,000 compounds, 0.61% hits. INS-1E GLuc reporter insulin secretion, 2-3 h. activation, % at 16.6 µM;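 active means lowest replicate activation of at least 40%, so every replicate reaches that level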;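 further: 0% = median of neutral control wells and 100% = median of IBMX positive control wells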
# AF4-AF9 inh = inhibitors of AF4 peptide binding to AF9, primary screen, biochemical, AlphaScreen, biotin-AF4 peptide, FLAG-AF9, single point; inhibition, % at 10 µM; 350,000 compounds, 0.47% hits; Protein AF-9 (Homo sapiens), P42568;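 active means every replicate reaching a set inhibition limit, whatever the replicate mean, cut at about 25% in these data; inconclusive means mean inhibition reaches that limit but some replicates miss it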;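 further: 0% = plate neutral control median and 100% = total signal loss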
# dFosB act-1 = activators of delta FosB homodimer, primary screen, biochemical, fluorescence polarization, TAMRA-CDK5 oligo, single point; Protein FosB (Mus musculus), P13346; purified delta FosB; percent of positive-control signal above neutral wells; activation, % at 25 µM; 340,000 compounds, 0.99% hits; AID 493131, 2011;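 active means mean activation above about 17%, with every replicate also reaching it, limit read from the data, passing the limit was not always enough; inconclusive means only one of the two conditions met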
# RAD54 branch = inhibitors of human RAD54 branch migration, primary screen, biochemical, fluorescence, single point. DNA repair and recombination protein RAD54-like (Homo sapiens), Q92698. RAD54 Holliday junction branch migration, FAM/BHQ fluorescence. inhibition, % at 10.4 µM. 360,000 compounds, 0.14% hits. AID 602329, 2012;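 active means mean normalized replicate activity at least 40 and at least half of replicates scoring 40 or more; inconclusive means only one of the two criteria met; inactive means mean below 40 and under half of replicates reaching 40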;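 further: 0% = median of neutral control wells and 100% = median of positive control wells; inhibitors cause a drop in the FAM fluorescence signal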
# dFosB act-2 = activators of mouse delta FosB DNA binding, confirmation, biochemical, fluorescence polarization, TAMRA-CDK5 oligo, cherry-picked samples; shares compounds with dFosB act-1; purified delta FosB; normalised: neutral wells 0, positive control 100; activation, % at 24.9 µM; 2,400 tested, under 10 active; AID 588690, 2011;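 active means highest replicate activation at or above 34% and every replicate reaching that threshold; inconclusive means meets only one of the two criteria; inactive means meets neither criterion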;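 further: higher polarization means more probe DNA bound by delta FosB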
# Numbers without * were called inactive; u = inconclusive; x = not tested or not shown. Hits are enriched below; roughly 3.1% of the tested compounds scored in any of these assays.
SMILES,DENV2 CPE rescue,RAD52 inh,GSIS activator,AF4-AF9 inh,dFosB act-1,RAD54 branch,dFosB act-2
CNc1c(NS(=O)(=O)c2ccc(F)cc2)c(=O)oc2ccccc12,3,0,6,1,9,-3,x
C[C@H](O)[C@@H]1C(=O)N2CCc3c([nH]c4ccccc34)[C@@H]2C[C@@H]1N(C)Cc1ccc(Cl)cc1,1,-25,-27,3,x,1,x
CCOc1ccc(NC(=O)CCN2CCN(c3ccccc3)CC2)cc1,x,x,x,x,-5,13,x
COc1cccc(CNC(=O)C2CCC(CNc3nc(=S)[nH]c4ccccc34)CC2)c1 (stereo not drawn),0,-17,-16,-1,37*,3,2
C[C@@H]1CN([C@H](C)CO)C(=O)Cc2cc(NC(=O)Nc3ccccc3)ccc2O[C@@H]1CN(C)S(=O)(=O)c1cccs1,3,-1,-10,4,x,2,x
COc1ccc(S(=O)(=O)N(C)C[C@H]2Oc3ccc(NC(=O)CCC(F)(F)F)cc3CC(=O)N([C@H](C)CO)C[C@H]2C)cc1,1,14,-17,-3,x,4,x
COCC(=O)Nc1ccc2c(c1)C(=O)N(C)C[C@@H](OC)[C@H](C)CN(CC1CC1)[C@@H](C)CO2,-4,6,13,0,x,6,x
COc1ccccc1O,-3,0,3,1,-1,2,x
COC(=O)c1ccc(NC(=O)CNC(=O)c2sc3ccccc3c2Cl)cc1,3,-22,-2,1,53*,-7,3
COc1ccc(-c2cc(=O)oc3cc(OCC(=O)Nc4ccc(CCO)cc4)ccc23)cc1,7,-7,19,-1,22*,5,1
CCC(=O)N1[C@H](CO)[C@H](c2ccc(C3=CCCC3)cc2)C12CN(C(=O)COC)C2,-3,-18,-1,-7,x,x,x
Cc1ccc2nc(C)cc(Nc3ccc([N+](=O)[O-])cc3)c2c1,8,-31,12,4,63*,x,1
O=C(N/N=C/c1cccc(OC2CSC2)c1)c1ccccc1O,x,x,x,x,29*,3,-1
O=C(CCCCn1c(=O)c2ccccc2n(CC(=O)Nc2cccc(F)c2)c1=O)NCc1ccco1,x,x,x,x,24*,-12,-7
O=[N+]([O-])c1ccc(OCCCCN2CCCCC2)cc1,x,x,20,x,2,11,x
O=c1c2c3c(sc2nc(NCCOCCO)n1Cc1ccco1)CCCCC3,-1,-10,-4,-2,-11,x,x
O=C(NNC(=O)c1ccc(NC(=O)c2ccccc2)cc1)Nc1ccccc1,2,-10,2,-3,25*,x,-1
CC(C)(C)NC(=O)CN(C(=O)Cn1nnc(-c2ccc(Cl)cc2)n1)C1CCN(Cc2ccccc2)CC1,x,x,x,x,26*,5,-1
O=C(Cn1cc(C(=O)C2CC2)c2ccccc21)NCc1ccc2c(c1)OCO2,x,x,x,x,22*,4,5
COc1ccccc1CN1[C@H](C(=O)NCCc2ccncc2)[C@@H](CO)[C@@H]2Cn3c(cccc3=O)[C@@H]21,-1,-4,8,x,x,1,x
CCOc1ccc(-c2c(C(=O)N/N=C/c3sccc3C)nnn2-c2nonc2N)cc1,-1,-6,x,2,22*,4,-1
COc1cc(-c2cc3nc(C)c(C)c(=O)n3[nH]2)cc(OC)c1OC,0,6,0,3,22*,18,5
Cc1ccccc1NC(=O)Cn1nnc2c(cnn2-c2ccc(F)cc2)c1=O,-5,-16,1,-5,18*,-2,4
Cc1ccc(-n2nnnc2SCC(=O)Nc2ncc(Cc3ccccc3Cl)s2)cc1,x,x,156*,x,104*,0,6
COc1cccc(NC(=O)Nc2cc(NC(=O)Nc3cccc(OC)c3)c(C)nc2C)c1,x,x,-4,x,18*,x,2
SMILES,DENV2 CPE rescue,RAD52 inh,GSIS activator,AF4-AF9 inh,dFosB act-1,RAD54 branch,dFosB act-2
CC(C)(C(=O)N1CCC1(C)C(=O)NC1Cc2ccccc2C1)c1ccccc1 (stereo not drawn),-2,-14,x,2,x,-12,x
CCc1nnc(NC(=O)CSc2nc(N)c(NC(=O)c3ccc(OC)cc3)c(=O)[nH]2)s1,-3,-21,15,-1,48*,15,-4
COc1ccc(NC(=O)CCCn2c(=O)c3sccc3n(Cc3ccc(C)cc3)c2=O)cc1,x,x,-23,x,29*,-4,-1
CC(C)C#Cc1ccc2c(c1)O[C@H](CN(C)CC1CCOCC1)[C@H](C)CN([C@@H](C)CO)S2(=O)=O,-5,7,11,1,x,2,x
Cc1noc(C)c1NC(=O)Nc1cccc2c1O[C@H](CN(C)Cc1ccncc1)[C@@H](C)CN([C@H](C)CO)C2=O,-3,10,-12,-2,x,3,x
COc1cccc(-c2sc3ccc(OC)cc3c2-c2ccc(OCCN3CCCC3)cc2)c1,x,x,x,x,-8,2,x
C[C@@H]1CN([C@H](C)CO)C(=O)c2cc(NC(=O)Cc3ccccc3)ccc2O[C@@H](C)CCCCO[C@@H]1CN(C)C(=O)Cc1ccccc1,8,6,-33,1,x,-1,x
CC1(C)Cc2c(sc(NC(=O)COc3ccc(Cl)cc3)c2C(N)=O)C(C)(C)N1,2,-4,-5,0,80*,1,2
Cc1cc(N2CCN(C)CC2)nc2ccc(NC(=S)N3CCN(c4cccc(Cl)c4)CC3)cc12,18,13,9,1,51*,-17,5
O=C(Nc1nc2ccccc2s1)c1cccc(S(=O)(=O)N2CCc3ccccc32)c1,-5,-1,-9,-9,34*,-5,1
CCCNC(=O)C[C@@H]1C[C@@H]2c3cc(NC(=O)c4cccnc4)ccc3O[C@@H]2[C@H](CO)O1,2,x,-6,x,x,12,x
COc1ccc(NC(=O)Nc2ccc3c(c2)CC(=O)N([C@H](C)CO)C[C@H](C)[C@@H](CN(C)S(C)(=O)=O)O3)cc1,6,10,19,-1,x,-7,x
Cc1ccc(-n2c(SCC(=O)Nc3cc(C)on3)nc3c([nH]c4ccccc43)c2=O)cc1,11,2,-1,-7,26*,0,3

# Screening data (PubChem)
